Assay results published in the supplement of paper PMC12669032.
Values without a mark were called inactive.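 Rule for the calls: active = AUC reduced over 20% with Padj below 0.05 in at least 2 of 3 replicates; inactive = otherwise.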

Legend:
Assay in all cases: growth AUC relative to DMSO control (median of replicates) (fraction); higher = more growth (less inhibition), active = hit call of the paper
Details in all cases: 20 µM; 24 h
Coprococcus comes = tested on: Coprococcus comes
How it was run: (§1)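 Area under the growth curve was normalised to the plate median of solvent-only wells, except on the industrial chemical plate, where row and column medians were used. Curves came from gut bacterial monocultures grown anaerobically at 37 °C in mGAM with 20 µM compound (1% DMSO), starting at OD600 0.05 and read at OD600 every hour for 24 h. The minimum OD of each curve was set to 0, and values are medians of three biological replicates grown on separate days.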

Escherichia coli ED1a = tested on: Escherichia coli ED1a
How it was run: as §1

Escherichia coli IAI1 = tested on: Escherichia coli IAI1
How it was run: as §1

Eubacterium rectale = tested on: Eubacterium rectale
How it was run: as §1

[1] = tested on: Fusobacterium nucleatum subsp. animalis
How it was run: as §1

Lactobacillus gasseri = tested on: Lactobacillus gasseri
How it was run: as §1

Lactobacillus paracasei = tested on: Lactobacillus paracasei
How it was run: as §1

Odoribacter splanchnicus = tested on: Odoribacter splanchnicus
How it was run: as §1

[2] = tested on: Parabacteroides distasonis
How it was run: as §1

Parabacteroides merdae = tested on: Parabacteroides merdae
How it was run: as §1

Roseburia intestinalis = tested on: Roseburia intestinalis
How it was run: as §1

Streptococcus salivarius = tested on: Streptococcus salivarius
How it was run: as §1

Row | SMILES | growth AUC (Coprococcus comes) | growth AUC (Escherichia coli ED1a) | growth AUC (Escherichia coli IAI1) | growth AUC (Eubacterium rectale) | growth AUC [1] | growth AUC (Lactobacillus gasseri) | growth AUC (Lactobacillus paracasei) | growth AUC (Odoribacter splanchnicus) | growth AUC [2] | growth AUC (Parabacteroides merdae) | growth AUC (Roseburia intestinalis) | growth AUC (Streptococcus salivarius)
1 | Cc1cc(Cl)ccc1OCC(=O)O | 1.02 | 1.02 | 1 | 0.984 | 1.07 | 1.05 | 1.04 | 1.05 | 1.01 | 1.04 | 1.02 | 0.983
2 | CN(C)c1nc(=O)n(C2CCCCC2)c(=O)n1C | 1.03 | 0.994 | 0.984 | 0.978 | 1.11 | 1.01 | 0.943 | 1.02 | 1.03 | 1.01 | 1.02 | 1.01
3 | CCOP(=S)(OCC)SCSC(C)(C)C | 0.996 | 1 | 1.01 | 1.22 | 0.902 | 0.909 | 1.03 | 1.06 | 0.955 | 1 | 0.951 | 0.996
4 | Nc1ncn[nH]1 | 0.974 | 1.02 | 1.01 | 0.987 | 1.1 | 0.942 | 0.995 | 1.03 | 1.02 | 0.981 | 0.985 | 0.997
5 | O=C(NC(=O)c1c(F)cccc1F)Nc1cc(Cl)c(OC(F)(F)C(F)C(F)(F)F)cc1Cl (stereo not given) | 0.919 | 0.996 | 1 | 1.01 | 1.01 | 0.989 | 0.976 | 0.993 | 0.964 | 0.988 | 1.02 | 0.958
6 | CCC(C)(C)c1ccc(O)cc1 | 1.03 | 0.978 | 0.985 | 0.953 | 1 | 0.957 | 0.999 | 1.08 | 1.03 | 1.01 | 0.995 | 0.995
7 | CC(C)(C)c1ccc(CSc2cnn(C(C)(C)C)c(=O)c2Cl)cc1 | 0.976 | 1 | 0.986 | 0.966 | 1.05 | 0.945 | 1.16 | 1.07 | 0.988 | 0.962 | 0.979 | 0.986
8 | O=C(Nc1ccccc1)Nc1ccnc(Cl)c1 | 1.03 | 0.942 | 0.788 (active) | 0.803 | 1.1 | 0.858 | 0.971 | 0.912 | 0.677 (active) | 0.888 | 0.896 | 0.844
9 | CS(=O)(=O)NC(=O)c1cc(Oc2ccc(C(F)(F)F)cc2Cl)ccc1[N+](=O)[O-] | 0.926 | 0.971 | 0.962 | 1.09 | 0.906 | 0.958 | 1.01 | 1.09 | 0.984 | 0.978 | 0.966 | 0.917
10 | CNC(=O)O/N=C(\SC)C(=O)N(C)C | 0.971 | 0.985 | 0.987 | 1 | 0.979 | 1.09 | 0.883 | 0.975 | 0.99 | 0.973 | 0.997 | 1.02
11 | N#Cc1c(Cl)cccc1Cl | 0.994 | 0.999 | 1.03 | 0.936 | 1.04 | 1.17 | 0.884 | 1.01 | 1.04 | 1.01 | 1.07 | 0.951
12 | COc1ncc(F)c2nc(S(=O)(=O)Nc3c(F)cccc3F)nn12 | 1.03 | 1.01 | 0.989 | 1 | 1.02 | 1.01 | 1 | 0.992 | 0.983 | 1.01 | 1.02 | 1
13 | CCCCOC(=O)c1ccccc1C(=O)OCCCC | 1 | 1 | 0.962 | 1.07 | 1.06 | 0.911 | 0.986 | 1.07 | 0.759 (active) | 0.964 | 0.953 | 1.02
14 | Nc1c(Cl)c(F)nc(OCC(=O)O)c1Cl | 0.99 | 0.992 | 1.03 | 0.918 | 0.971 | 1.11 | 1.16 | 1 | 0.972 | 1.01 | 1 | 1
15 | FC(F)C(F)(F)OCC(Cn1cncn1)c1ccc(Cl)cc1Cl (stereo not given) | 0.979 | 0.972 | 0.966 | 0.804 | 1.02 | 0.912 | 0.841 | 0.981 | 0.951 | 0.932 | 0.956 | 0.996
16 | COP(=S)(OC)Oc1ccc(S(C)(=O)=O)c(C)c1 | 1.03 | 0.991 | 0.985 | 1 | 1.1 | 0.901 | 1.01 | 1.03 | 0.987 | 0.993 | 0.985 | 0.972
17 | Nc1cnn(-c2ccccc2)c(=O)c1Cl | 1.02 | 1.03 | 1 | 1.03 | 1.05 | 1.07 | 1.07 | 0.949 | 0.996 | 0.997 | 1.1 | 1.1
18 | OC(Cc1ccccc1Cl)(Cn1cncn1)C1(Cl)CC1 (stereo not given) | 0.963 | 0.993 | 0.941 | 0.849 | 0.897 | 1.16 | 1.02 | 0.95 | 1.01 | 0.977 | 1.05 | 0.998
19 | CCOc1ccccc1OS(=O)(=O)NC(=O)Nc1nc(OC)cc(OC)n1 | 1.01 | 1.01 | 1.01 | 0.938 | 1 | 1.11 | 0.736 | 1.15 | 1.02 | 1.02 | 0.92 | 0.966
20 | C[C@H]1[C@H](c2ccc(Cl)cc2)SC(=O)N1C(=O)NC1CCCCC1 | 1.03 | 1 | 0.996 | 1.05 | 1.07 | 0.791 | 1.03 | 0.832 | 0.725 | 0.947 | 0.922 | 0.985
